Records with an inconclusive call do not appear. A number with no mark means an inactive call. Calls of active or inactive are those of the source. Calls follow the shape of the dose curve; as a rule, active = well fitted cell-killing curve with a large enough effect; inconclusive = small, poorly fitted or top-dose-only effect, or effect the other way; inactive = no such curve, though single readings can be large or run the other way.
test system: Jar; assay: Confirmatory qHTS for gynecologic anti-cancer compounds from libraries of approved drugs and bioactive compounds; details: gynecologic cancer cell panel viability, ATPlite luminescence, 48 h; series mostly up to 57.6 µM; activity change, negative = viability loss: at the top concentration; also: nearly all actives have a fitted effect of over 55% in size
Method in brief: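 Cells (1,000/well) were plated, left 16 h at 37 C/5% CO2, then given compound at 11 concentrations (1:3) from 57.5 uM to 0.977 nM for 48 h. ATPlite luminescence after 15 min at room temperature gave IC50 values.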
% is scaled to controls: 0 for no effect and ±100 for the full control effect; potency is read from the fitted curve at half-maximal effect.

Row | Compound | activity change, negative = viability loss | Potency
1 | CCNC(=O)C[C@@H]1N=C(c2ccc(Cl)cc2)c2cc(OC)ccc2-n2c(C)nnc21 | -8.57% | 
2 | Cc1sc2c(c1C)C(c1ccc(Cl)cc1)=NC(CC(=O)OC(C)(C)C)c1nnc(C)n1-2 (configuration not stated) |  | 5.44 µM (active)
3 | C[C@H]1CCC/C=C/C2C[C@H](O)C[C@H]2[C@H](O)/C=C/C(=O)O1 (some centres not stated) |  | 0.432 µM (active)
4 | CCC(=O)O[C@H]1CC[C@H]2[C@@H]3CCC4=CC(=O)CC[C@]4(C)[C@H]3CC[C@]12C | -25.3% | 
5 | C=C(C)[C@H]1Cc2c(ccc3c2O[C@@H]2COc4cc(OC)c(OC)cc4[C@@H]2C3=O)O1 |  | 0.0343 µM (active)
6 | O=C(O)Cc1ccccc1 | 11.9% | 
7 | C[C@]12CC[C@H]3[C@@H](CCC4=CC(=O)CC[C@@H]43)[C@@H]1CC[C@@H]2OC(=O)CCc1ccccc1 | -13.7% | 

Reference: PubChem BioAssay AID1345085 (National Center for Advancing Translational Sciences (NCATS), 2018)
